Assay results taken from PubChem BioAssay (NCI).
Compounds without any hit were thinned out: in the full panel of roughly 83,000, 20% have a hit.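 Each cell line was grown in a 96-well plate and treated with one concentration of compound for 48 hours. Values below 10 were considered active.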 Active and inactive are the calls of the source.

Columns and labels:
Assay in all cases: NCI-60 one-dose screen, 48 h (100 = growth as untreated, 0 = no growth, -100 = all killed)
Settings in all cases: 10 µM unless noted
[1] = tested on: NCI-H23 lung
[2] = tested on: NCI-H226 lung
[3] = tested on: NCI-H322M lung
[4] = tested on: HOP-62 NSCLC
[5] = tested on: NCI-H460 lung
[6] = tested on: HOP-92 NSCLC
[7] = tested on: NCI-H522 lung
[8] = tested on: A549/ATCC NSCLC
[9] = tested on: 786-0 renal
[10] = tested on: COLO 205 colon
[11] = tested on: DU-145 prostate
[12] = tested on: K-562 leukemia
[13] = tested on: MALME-3M melanoma
[14] = tested on: MDA-MB-231 breast
[15] = tested on: RXF 393 renal
[16] = tested on: SF-268 CNS
[17] = tested on: SF-295 CNS
[18] = tested on: SF-539 CNS
[19] = tested on: UACC-257 melanoma
[20] = tested on: M14 melanoma

| SMILES | growth [1] | growth [2] | growth [3] | growth [4] | growth [5] | growth [6] | growth [7] | growth [8] | growth [9] | growth [10] | growth [11] | growth [12] | growth [13] | growth [14] | growth [15] | growth [16] | growth [17] | growth [18] | growth [19] | growth [20] |
| --- | --- | --- | --- | --- | --- | --- | --- | --- | --- | --- | --- | --- | --- | --- | --- | --- | --- | --- | --- | --- |
| Nc1cc(-c2c[nH]c3ccc(F)cc23)nc2cc(-c3c[nH]c4ccccc34)nn12 | -12.7% (active) | 52.9% (inactive) | 30.2% (inactive) | 1.04% (active) | 3.08% (active) | -9.18% (active) | -49.9% (active) | 9.83% (active) | -81% (active) | -88.8% (active) | 26.9% (inactive) | 5.2% (active) | -28% (active) | -65.5% (active) | 36.5% (inactive) | 35.4% (inactive) | -66% (active) | -74.8% (active) | -63.3% (active) | -23.1% (active) |
| O=C(NC(=S)N1CCN(c2ncnc3c2cnn3-c2ccccc2)CC1)c1ccc(F)cc1 | 77.5% (inactive) | 84.9% (inactive) | 75.8% (inactive) | 70.6% (inactive) | 43.8% (inactive) | 67.9% (inactive) | 57.6% (inactive) | 76.2% (inactive) | 98.6% (inactive) | 90.4% (inactive) | 86.4% (inactive) | 51.3% (inactive) | 78.1% (inactive) | 84.2% (inactive) | 77% (inactive) | 80.2% (inactive) | 69.3% (inactive) | 73.8% (inactive) | 89% (inactive) | 86.8% (inactive) |
| CCOc1ccccc1[C@H]1C(C(=O)c2ccc(Cl)cc2)C2(N[C@@H]1c1ccccc1)C(=O)Nc1ccc(Br)cc12 (stereo not given in full) | -39.1% (active) | -68.4% (active) | 15.8% (inactive) | 7.94% (active) | 2.95% (active) | -46.9% (active) | -4.42% (active) | 41% (inactive) | -76.5% (active) | -82.3% (active) | 23% (inactive) | -13% (active) | -15% (active) | -68.7% (active) | -88.4% (active) | 14.2% (inactive) | -42.6% (active) | -70.2% (active) | 44% (inactive) | -38% (active) |
| O=C(NN1C(=O)/C(=C/C=C/c2ccc([N+](=O)[O-])o2)SC1=S)c1ccc([N+](=O)[O-])cc1 | -88.4% (active) | -83.3% (active) | -100% (active) | -100% (active) | -48.9% (active) | -84.2% (active) | -88.7% (active) | -93% (active) | -80.1% (active) | -94.1% (active) | -100% (active) | 4.2% (active) | -91.3% (active) | -99.7% (active) | -88.6% (active) | -82.3% (active) | -97.5% (active) | -100% (active) | -82.2% (active) | -82.5% (active) |
| CNS(=O)(=O)N1CCc2c(Br)c3c(c(OC)c2C1CCc1ccccc1)OCO3 (stereo not given) | -19.5% (active) | -70.3% (active) | 4.7% (active) | -18.6% (active) | -67.7% (active) | -54.3% (active) | -12.3% (active) | 16.6% (inactive) | -44.9% (active) | -51.3% (active) | 12.1% (inactive) | 13.1% (inactive) | -65% (active) | -62.8% (active) | -59.7% (active) | -12% (active) | -75.3% (active) | -86.5% (active) | -24.5% (active) | -9.58% (active) |
| COc1cc(/C=C/C(=O)c2cnn(-c3cc(=O)[nH]c4ccccc34)c2C)cc(OC)c1OC | 3.65% (active) | 21.9% (inactive) | 12.8% (inactive) | -1.9% (active) | 7.98% (active) | 23.3% (inactive) | -18.1% (active) | 7.4% (active) | 18.2% (inactive) | 4.15% (active) | 24.9% (inactive) | 3.19% (active) | 38.2% (inactive) | 5.84% (active) | -6.88% (active) | 32.2% (inactive) | 14.5% (inactive) | -48% (active) | 43.3% (inactive) | 19.5% (inactive) |
| O=C(c1ccc(O)cc1)C1[C@H](c2ccccc2Br)[C@@H](c2ccccc2)NC12C(=O)Nc1ccccc12 (stereo not given in full) | 34.3% (inactive) | 53.3% (inactive) | 61.6% (inactive) | 59.8% (inactive) | 33.1% (inactive) | 38.8% (inactive) | -21.1% (active) | 22.9% (inactive) | 28.8% (inactive) | 28% (inactive) | 63.1% (inactive) | 29.4% (inactive) | 71.6% (inactive) | 41% (inactive) | 20.8% (inactive) | 49.1% (inactive) | 27.9% (inactive) | 55% (inactive) | 45.8% (inactive) | 58.6% (inactive) |
| COC(=O)c1cc(C(=O)C(Br)Br)n2c1ccc1c3ccccc3ccc12 | 69% (inactive) | 64.2% (inactive) | 89.4% (inactive) | 56.7% (inactive) | 18.4% (inactive) | 54.3% (inactive) | 60.2% (inactive) | 40.8% (inactive) | 64.6% (inactive) | 55.3% (inactive) | 52.2% (inactive) | 52.3% (inactive) | 65.6% (inactive) | 67.7% (inactive) | 141% (inactive) | 68% (inactive) | 54% (inactive) | 54.9% (inactive) | 80.1% (inactive) | 75.1% (inactive) |
| CN1C(=O)C(O)(CC(=O)c2cc3ccccc3oc2=O)c2ccccc21 (stereo not given) | 93.3% (inactive) | 81% (inactive) | 103% (inactive) | 97% (inactive) | 114% (inactive) | 110% (inactive) | 92.7% (inactive) | 111% (inactive) | 105% (inactive) | 114% (inactive) | 137% (inactive) | 72.7% (inactive) | 94.7% (inactive) | 91.8% (inactive) | 122% (inactive) | 98.8% (inactive) | 96.3% (inactive) | 93.3% (inactive) | 109% (inactive) | 94.2% (inactive) |
| O=C(NC(=S)N1CCN(c2ncnc3c2cnn3-c2ccccc2)CC1)c1ccc(Br)cc1 | 64.4% (inactive) | 60.6% (inactive) | 75.4% (inactive) | 37.4% (inactive) | 69.2% (inactive) | 47.2% (inactive) | 60.9% (inactive) | 80.6% (inactive) | 72% (inactive) | 98.7% (inactive) | 87.3% (inactive) | 61.4% (inactive) | 53.4% (inactive) | 75.4% (inactive) | 69.1% (inactive) | 58.5% (inactive) | 48.3% (inactive) | -17.5% (active) | 88.7% (inactive) | 83.1% (inactive) |
| CN1CCN(C(=O)CCN(C(=O)Oc2cc3c(c4ccccc24)[C@H](CCl)CN3C(=O)c2cc3cc(OCCCN4CCC4)ccc3[nH]2)[C@H]2CCSSC2)CC1 | -73.3% (active) | -17.9% (active) | -48% (active) | -77.4% (active) | 2.93% (active) | -32.1% (active) | -74.4% (active) | -61.5% (active) | -90.8% (active) | -80% (active) | -84.3% (active) | -42.9% (active) | -86.8% (active) | -89.6% (active) | -86.7% (active) | -50.4% (active) | -71% (active) | -94% (active) | -77.9% (active) | -62.5% (active) |
| O=C(CSc1nc2ccccc2c(=O)[nH]1)NNC(=O)c1ccccc1Cl | 104% (inactive) | 111% (inactive) | 116% (inactive) | 115% (inactive) | 106% (inactive) | 100% (inactive) | 104% (inactive) | 92.3% (inactive) | 97.1% (inactive) | 124% (inactive) | 110% (inactive) | 103% (inactive) | 105% (inactive) | 99.8% (inactive) | 117% (inactive) | 106% (inactive) | 112% (inactive) | 96.5% (inactive) | 95% (inactive) | 110% (inactive) |
| COc1ccc(C(=O)c2c(N)c(C#N)cn2-c2ccc([N+](=O)[O-])cc2)cc1 | 103% (inactive) | 102% (inactive) | 100% (inactive) | 83.4% (inactive) | 108% (inactive) | 102% (inactive) | 85.1% (inactive) | 103% (inactive) | 109% (inactive) | 105% (inactive) | 109% (inactive) | 104% (inactive) | 102% (inactive) | 99% (inactive) | 94.2% (inactive) | 99.6% (inactive) | 91.9% (inactive) | 95.7% (inactive) | 111% (inactive) | 113% (inactive) |
| O=C(Nc1ccc(-c2ccc3c(c2)NC(=O)/C3=C\c2ccc[nH]2)cc1)Nc1ccc(Cl)c(C(F)(F)F)c1 | 15.4% (inactive) | 65.8% (inactive) | 50.6% (inactive) | 44.1% (inactive) | 4.07% (active) | 46.9% (inactive) | -15.1% (active) | 18% (inactive) | 48.8% (inactive) | 15.4% (inactive) | 44.1% (inactive) | 15.2% (inactive) | 64.4% (inactive) | 72.2% (inactive) | 42.3% (inactive) | 46.3% (inactive) | 38.4% (inactive) | 44.2% (inactive) | 24.5% (inactive) | 54.8% (inactive) |
| CN1C(=O)C2(C(C#N)=C(c3ccc(Cl)cc3)Nc3c2c(-c2ccccc2)nn3-c2ccccc2)c2ccccc21 (stereo not given) | 80% (inactive) | 69.3% (inactive) | 87.5% (inactive) | 44.5% (inactive) | 92.4% (inactive) | 75.1% (inactive) | 85.8% (inactive) | 89.7% (inactive) | 97.2% (inactive) | 85.9% (inactive) | 93.6% (inactive) | 40.8% (inactive) | 78.9% (inactive) | 46.1% (inactive) | 77% (inactive) | 93.5% (inactive) | 77.4% (inactive) | -85.3% (active) | 112% (inactive) | 77.2% (inactive) |
